For 7 molecules, growth results are on record in PubChem BioAssay (NCI).

Compounds without any hit were thinned out: in the full panel of roughly 83,000, 20% have a hit.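 The test compound was applied at a single concentration to cells in 96-well plates for 48 hours, and percent growth was recorded.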 Values without a mark were called inactive. Calls of active or inactive are those of the source. How the source made its calls: active means growth percent below 10; inactive means the rest.

Some test systems named below: NCI-H23 lung; NCI-H322M lung; HOP-62 NSCLC; NCI-H460 lung; HOP-92 NSCLC; NCI-H522 lung; A549/ATCC NSCLC; 786-0 renal; COLO 205 colon; DU-145 prostate; K-562 leukemia; MALME-3M melanoma; MDA-MB-231 breast; RXF 393 renal; SF-268 CNS; SF-295 CNS; SF-539 CNS; UACC-257 melanoma; M14 melanoma; HCT-15 colon.
Common to all, as to test: NCI-60 one-dose screen, 48 h (100 = growth as untreated, 0 = no growth, -100 = all killed)
Holding throughout (conditions): 10 µM unless noted

As to `COc1cccc(/C=C/C(=O)c2c(C)nc3ccccc3c2/C=C/c2ccccc2)c1OC`, the growth with NCI-H23 lung was 31.2%; in the test on NCI-H322M lung, 45.3%; in the test with HOP-62 NSCLC, 55.2%; in the test on NCI-H460 lung it was 2.78% (active); with HOP-92 NSCLC, 60.7%; in the test with NCI-H522 lung it was 3.88% (active). Further, the growth with A549/ATCC NSCLC is 30.9%; with 786-0 renal, 42.4%; in the test on COLO 205 colon, 56.3%; in the test with DU-145 prostate, 4.24% (active); in the test on K-562 leukemia, 9.13% (active); in the test with MALME-3M melanoma, 69.1%. Further, the growth was 20.9% in the test on MDA-MB-231 breast; 15.4% with RXF 393 renal; 38.8% with SF-268 CNS; 46.5% in the test with SF-295 CNS; 58.8% in the test on SF-539 CNS; 46.1% in the test with UACC-257 melanoma. Also, the growth with M14 melanoma is 36.3%; in the test on HCT-15 colon it was 5.81% (active).

In the case of `COC(=O)C1(C)CCC[C@]2(C)[C@H]3C[C@H]4C(C(C)C)=C[C@]3(CC[C@@H]12)[C@H]1[C@@H]4[C@@H](OCC#CCN2CCOCC2)CC[C@@H]1OCC#CCN1CCOCC1` (stereo not given in full), the growth in the test with NCI-H23 lung is 82.6%; with NCI-H322M lung, 102%; in the test with HOP-62 NSCLC, 85.3%; in the test with NCI-H460 lung, 94%; in the test on HOP-92 NSCLC, 54.9%; with NCI-H522 lung, 74.4%. For the same molecule, the growth is 66.8% in the test on A549/ATCC NSCLC; 86.1% in the test with 786-0 renal; 89.2% in the test on COLO 205 colon; 95.5% in the test on DU-145 prostate; 70.3% with K-562 leukemia; 79.3% with MALME-3M melanoma. Besides, the growth in the test on MDA-MB-231 breast is 77.2%; with RXF 393 renal it was 91.9%; in the test on SF-268 CNS, 83.7%; in the test on SF-295 CNS, 93.9%; in the test on SF-539 CNS, 86.2%; in the test with UACC-257 melanoma it was 83.8%. Further, the growth in the test on M14 melanoma is 81.6%; with HCT-15 colon, 85.5%.

With `Nc1ncnc(N)c1NC(=O)c1ccc(OCc2ccccc2)cc1`, the growth with NCI-H23 lung was 105%; in the test with NCI-H322M lung it was 100%; in the test on HOP-62 NSCLC, 104%; with NCI-H460 lung it was 107%; in the test on HOP-92 NSCLC, 106%; in the test with NCI-H522 lung, 91.3%. The growth is 103% with A549/ATCC NSCLC; 104% with 786-0 renal; 103% with COLO 205 colon; 111% in the test with DU-145 prostate; 105% in the test with K-562 leukemia; 102% in the test on MALME-3M melanoma. The growth in the test on MDA-MB-231 breast was 104%; in the test on RXF 393 renal, 107%; in the test with SF-268 CNS it was 104%; in the test on SF-295 CNS it was 103%; in the test on SF-539 CNS, 95.5%; in the test with UACC-257 melanoma, 104%. The growth was 108% with M14 melanoma and 99.5% with HCT-15 colon.

In the case of `COc1cc(/C=C2\CN(S(=O)(=O)c3ccccc3)C/C(=C\c3cc(CN4CCCC4)c(O)c(OC)c3)C2=O)cc(CN2CCCC2)c1O`, the growth in the test on NCI-H23 lung was -57.8% (active); with NCI-H322M lung, 21.4%; with HOP-62 NSCLC, -4.65% (active); in the test on NCI-H460 lung, -30.7% (active); with HOP-92 NSCLC, -11.3% (active); in the test with NCI-H522 lung, -26.3% (active). In addition, the growth in the test on A549/ATCC NSCLC is 19.9%; with 786-0 renal, 4.02% (active); in the test on COLO 205 colon, -30.4% (active); with DU-145 prostate it was -16.7% (active); in the test with K-562 leukemia, 8.41% (active); in the test on MALME-3M melanoma, -51.6% (active). Also, the growth in the test on MDA-MB-231 breast is -32.7% (active); in the test on RXF 393 renal it was -65.4% (active); in the test on SF-268 CNS it was 12.9%; with SF-295 CNS, -34.2% (active); in the test with SF-539 CNS, -46.6% (active); with UACC-257 melanoma, 40.1%. Moreover, the growth is -19.2% (active) in the test with M14 melanoma and 50.3% with HCT-15 colon.

Take `CCN1C(=O)N(CC)C2C1NN=c1s/c(=C3\C(=O)N(C(C)C)c4ccccc43)c(=O)n12` (stereo not given): the growth in the test on NCI-H23 lung was 28.8%; in the test on NCI-H322M lung, 52.6%; with HOP-62 NSCLC, 38.7%; in the test on NCI-H460 lung, 5.6% (active); in the test on HOP-92 NSCLC, 54%; with NCI-H522 lung it was -3.38% (active). Moreover, the growth in the test on A549/ATCC NSCLC was 16.5%; with 786-0 renal it was 30.6%; in the test with COLO 205 colon, -16% (active); in the test with DU-145 prostate it was 3.71% (active); in the test with K-562 leukemia it was 7.46% (active); with MALME-3M melanoma it was 64.6%. Besides, the growth in the test with MDA-MB-231 breast was 11.3%; with RXF 393 renal, 35.5%; with SF-268 CNS it was 25.2%; with SF-295 CNS, 5.01% (active); in the test on SF-539 CNS it was -13.2% (active); with UACC-257 melanoma, 57.1%. The growth in the test with M14 melanoma was 18.9%; with HCT-15 colon, 12.4%.

In the case of `O=S1(=O)CCN(Cc2ccccc2)CC1`, the growth is 98.4% with NCI-H23 lung; 110% in the test on NCI-H322M lung; 96.7% in the test on HOP-62 NSCLC; 103% in the test with NCI-H460 lung; 79.5% in the test on HOP-92 NSCLC; 104% in the test with NCI-H522 lung. In addition, the growth was 104% in the test with A549/ATCC NSCLC; 95.3% in the test with 786-0 renal; 107% in the test with COLO 205 colon; 103% in the test with DU-145 prostate; 101% in the test on K-562 leukemia; 112% with MALME-3M melanoma. In addition, the growth with MDA-MB-231 breast is 105%; with RXF 393 renal it was 121%; with SF-268 CNS it was 92.2%; in the test on SF-295 CNS, 97%; in the test on SF-539 CNS, 95.6%; with UACC-257 melanoma, 105%. Moreover, the growth in the test on M14 melanoma is 90.3%; in the test on HCT-15 colon it was 92.8%.

On to `Clc1ccc(Oc2ccc(Nc3ncnc4onc(-c5ccccc5)c34)cc2)c(Cl)c1`, for which the growth was 89.4% with NCI-H23 lung; 111% with NCI-H322M lung; 104% with HOP-62 NSCLC; 101% in the test on NCI-H460 lung; 102% in the test on HOP-92 NSCLC; 73.2% in the test on NCI-H522 lung. Moreover, the growth in the test on A549/ATCC NSCLC was 91.2%; in the test with 786-0 renal it was 96.3%; in the test on COLO 205 colon it was 105%; with DU-145 prostate it was 106%; in the test with K-562 leukemia, 78.1%; in the test on MALME-3M melanoma, 105%. Moreover, the growth in the test with MDA-MB-231 breast was 99.7%; in the test on RXF 393 renal, 120%; in the test on SF-268 CNS it was 102%; in the test on SF-295 CNS, 97%; with SF-539 CNS it was 98.8%; with UACC-257 melanoma, 99%. Besides, the growth in the test with M14 melanoma was 95.6%; in the test on HCT-15 colon, 89%.
